High-throughput results as filed in PubChem BioAssay.
Compounds with a hit are over-represented: about 7.9% of the library has one in this group of screens.
SW480 rerep – inducers of DNA re-replication in SW480 colon cancer cells; SW480 DNA re-replication, Hoechst DNA content imaging, 48 h; hit rate 1.8% among 340,000; Potency, µM (highest dose often 46.1 µM), for inactives: top-dose re-replication activation, hits mostly activators; also: % of control where 0% means no effect; nearly all actives have a fitted effect of over 55% in size
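Image-based DNA-content assay: after two days of treatment, nuclei were labelled with the DNA dye Hoechst and imaged, and hits were compounds raising the count of nuclei showing high fluorescence intensity.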
MCF10A rerep – induces DNA re-replication in MCF 10a normal breast cells. Potency, µM (series often up to 46.1 µM), for inactives: at the top dose activity, positive = re-replication, usual class: activators. hit rate 2.9% among 350,000. MCF 10A DNA re-replication, Hoechst nuclear intensity, 48 h; also: % of control where 0% means no effect; nearly all actives have a fitted effect of over 50% in size
KB-3-1 cytotox – KB-3-1 parental cell cytotoxicity | KB-3-1 viability, CellTiter-Glo ATP luminescence, 72 h | Potency, µM (titrated, usually from 46.1 µM), hits mostly cytotoxic | hit rate 1.4% among 400,000 | AID 1347075; also: % is scaled to controls: 0 for no effect and ±100 for the full control effect; nearly all actives have a fitted effect of over 60% in size
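Cytotoxicity measured as CellTiter-Glo luminescence after 72 h at 37 C. Compound titrations were pinned onto drug-naive KB-3-1 parental adenocarcinoma cells grown in DMEM with 10% FBS, and normalized data fitted to concentration-response curves.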
HT1080-NT tox – kills 2HG-producing HT-1080-NT fibrosarcoma cells. HT-1080-NT fibrosarcoma viability, CellTiter-Glo ATP luminescence, 48 h. Potency, µM (titrated, usually from 46.1 µM), inactives show at the top dose activity, negative = less viability, most hits filed as cytotoxic. hit rate 1.6% among 360,000;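 also: NT is the 2HG producing partner of a matched IDH1 knockdown line; 0% = DMSO-treated cells and -100% = media-only wells without cells; nearly all actives have a fitted effect of over 55% in size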
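HT-1080-NT; 750 cells/well; 5% FBS RPMI; 48 h compound, 37 degrees C; CellTiter-Glo luminescence; curve fitting and curve-class assignment.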
HT1080 IDH1KD tx – HT-1080 IDH1 knockdown cell toxicity (counter line); HT-1080 IDH1 knockdown viability, ATP luminescence, 48 h; Potency, µM (highest dose often 46.1 µM), inactives show at the highest dose activity, negative = toxicity, usual class: cytotoxic; hit rate 2% among 360,000; AID 686971;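 also: 0% = DMSO wells and -100% = cell-free medium wells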
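% activity derives from luminescence (CellTiter-Glo), normalised to DMSO and no-cell wells. HT-1080-IDH1KD cells, 750/well, had 48 h compound exposure at 37 °C.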
KB-V1 MDR tox – kills drug-selected multidrug resistant KB-V1 cells; KB-V1 MDR cells viability, CellTiter-Glo, 72 h; Potency, µM (highest dose often 46.1 µM), hits mostly cytotoxic; hit rate 3.4% among 400,000; AID 1347076; also: % is scaled to controls: 0 for no effect and ±100 for the full control effect; nearly all actives have a fitted effect of over 60% in size
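qHTS viability screen in drug-selected KB-V1 MDR cells: 72 h compound treatment at 37 degrees C, ATP luminescence end point.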
Numbers without * were called inactive; i = inactive; ? = inconclusive; . = not tested or not shown. Calls follow the shape of the dose curve; as a rule, active = well fitted curve in the direction sought with a large enough effect; inconclusive = small, poorly fitted or top-dose-only effect, or another doubt; inactive = no such curve, though single readings can be large; an effect the other way counts as inactive or inconclusive. Potency is read from the fitted curve at half-maximal effect.

SMILES | SW480 rerep | MCF10A rerep | KB-3-1 cytotox | HT1080-NT tox | HT1080 IDH1KD tx | KB-V1 MDR tox
COC(=O)C1=CN(C2CC2)C=C(C(=O)OC)C1c1ccc(C(=O)OC)cc1 | 4.0% | ? | i | 0.3% | 7.3% | 7.31µM*
COc1cccc(-c2noc(COc3ccccc3Cl)n2)c1 | . | . | i | . | . | ?
COc1ccc(-c2cn3nc(N4CCCC(C(=O)Nc5cc(C)ccc5C)C4)sc3n2)cc1 (stereo not given) | . | . | i | . | . | i
O=C(Nc1ccccc1Oc1ccccc1)c1cc([N+](=O)[O-])ccc1Cl | ? | ? | ? | -8.9% | -6.9% | ?
O=C(NNC(=O)c1ccccc1Cl)c1cccs1 | 0.9% | -3.1% | i | 20.3% | 21.1% | ?
CCc1ccccc1NC(=O)Cn1c(=O)n(Cc2ccccc2)c(=O)c2c(C)c(C(=O)N(C)C)sc21 | . | . | i | . | . | i
CCc1cccc(NC(=O)Cc2ccc(OC)c(OC)c2)c1 | -6.0% | 12.5% | ? | -9.9% | -10.4% | 16.4µM*
O=C(Nc1cccc(-c2nnc(-c3ccccc3)o2)c1)C1CC1 | 0.3% | -4.0% | i | 0.5% | -12.2% | 10.3µM*
CCn1cc(S(=O)(=O)c2ccc(OC)cc2)c(=O)c2cc(OC)ccc21 | -2.3% | 5.9% | i | 5.0% | -12.6% | i
C/C(=N\Nc1cc(-c2ccccc2)nc(-c2ccccc2)n1)c1ccc(O)c(C)c1 | ? | 7.31µM* | i | ? | 23.1µM* | ?
CCN(CC)C(=O)c1sc(NC(=O)Cc2cccs2)c(C#N)c1C | 15.9% | 0.9% | i | 7.7% | -12.7% | ?
C[C@@H]1CN([C@@H](C)CO)S(=O)(=O)c2ccc(Br)cc2O[C@H]1CN(C)C(=O)C1CCC1 | . | . | i | 5.6% | -7.7% | ?
O=[N+]([O-])c1ccc(Cl)c(CN2CCN(c3ncc(Cc4ccccc4)cn3)CC2)c1 | . | . | ? | -19.9% | -21.7% | 5.17µM*
Cc1nc(NS(=O)(=O)c2ccccc2)sc1C(C)(C)C | -137.9% | -0.8% | i | -3.1% | -1.4% | 18.4µM*
CCOC(=O)c1c(C)[nH]c(C(=O)COC(=O)C2CC(=O)N(Cc3ccccc3)C2)c1C (stereo not given) | -15.7% | -0.6% | i | 9.5% | 9.6% | 3.26µM*
CCOC(=O)[C@]12CCC=C1N(Cc1ccc(Cl)cc1Cl)C(=O)[C@H](CC(=O)N1CCN(C(=O)c3ccco3)CC1)C2 | . | . | i | -13.1% | ? | 10.3µM*
CCOC(=O)c1c(C)c(-c2ccccc2)n(CC(=O)NCCc2cccc(C)c2)c1C | . | . | i | . | . | i
CC1(C(=O)NC2CCCCCC2)CCN1C(=O)C1(c2ccccc2)CC1 (stereo not given) | . | . | i | -9.9% | -5.0% | i
Cc1ccc(C(=O)OCc2cc(=O)n3nc(CC(C)C)sc3n2)cc1 | . | . | i | . | . | ?
COc1cc(C2CC(c3c(C)cc(C)[nH]c3=O)=NN2c2ccccc2F)cc(OC)c1OC (stereo not given) | ? | 23.1µM* | i | -11.4% | -7.3% | i
COc1ccc(OC)c(NC(=O)C2(C)CCN2Cc2ccc(SC)cc2)c1 (stereo not given) | . | . | i | 3.4% | -9.2% | i
COc1ccc(CCNC(=O)c2sc3nc4n(c(=O)c3c2C)CCCC4)cc1OC | . | . | i | . | . | i
Cc1c(C#N)c(NC(=O)CCl)n(Cc2ccccc2)c1C | ? | ? | 10.3µM* | ? | 1.64µM* | ?
COc1ccc(-c2ccccc2[C@H]2[C@@H]3C=CC[C@@H](C)[C@@H]3C(=O)N2Cc2ccccc2)cc1 | ? | 23.1µM* | i | ? | ? | i
Cc1noc(C)c1C(=O)Nc1nc(-c2ccc(F)c(F)c2)cs1 | -8.2% | -6.2% | i | -4.8% | 10.9% | 20.6µM*
CC(=O)N1CCN(CC(=O)Nc2ccccc2Sc2ccc(Cl)cc2)CC1 | 1.6% | 8.9% | ? | 1.6% | -3.9% | 5.8µM*
